AC50 data for one compound are collected here from PubChem BioAssay AID2284117 (EPA ToxCast).

Activity calls are given as the source filed them. The calls were made as follows: active = hit-call score of the fitted dose curve at least 0.9, where 1 is the maximum; inactive = score below 0.9.

In this assay the target is human PDE4A1A Phosphodiesterase, PDE4A (gene 5141) (UniProt P27815). Briefly: ERF_FR_ENZ_hPDE4A: Eurofins (ERF) Enzymatic LeadHunter Assay for human PDE4A1A Phosphodiesterase. As for the experimental part: ERF_FR_ENZ_hPDE4A is a biochemical, single-readout assay that uses extracted gene-proteins in a cell-free assay. Measurements were taken 0.33 hour after chemical dosing in a 96-well plate. See PDE4A1A Human Phosphodiesterase Enzymatic Assay, Cerep.ERF_FR_ENZ_hPDE4A is an assay component calculated from the ERF_FR_ENZ_hPDE4A assay. It is designed to measure enzyme activity using a type of enzyme reporter as detected by scintillation counting with radiometry technology.Data from the assay component ERF_FR_ENZ_hPDE4A was analyzed at the assay endpoint, ERF_FR_ENZ_hPDE4A, in the positive analysis fitting direction relative to DMSO as the negative control and baseline of activity. Using a type of enzyme reporter, loss-of-signal activity can be used to understand changes in enzymatic activity as they relate to gene PDE4A. To generalize the intended target to other relatable targets, this assay endpoint is annotated to the phosphodiesterase intended target family, where the subfamily is cyclic nucleotide signaling.
human PDE4A1A Phosphodiesterase, PDE4A (gene 5141), sequence (P27815 whole entry, looked up): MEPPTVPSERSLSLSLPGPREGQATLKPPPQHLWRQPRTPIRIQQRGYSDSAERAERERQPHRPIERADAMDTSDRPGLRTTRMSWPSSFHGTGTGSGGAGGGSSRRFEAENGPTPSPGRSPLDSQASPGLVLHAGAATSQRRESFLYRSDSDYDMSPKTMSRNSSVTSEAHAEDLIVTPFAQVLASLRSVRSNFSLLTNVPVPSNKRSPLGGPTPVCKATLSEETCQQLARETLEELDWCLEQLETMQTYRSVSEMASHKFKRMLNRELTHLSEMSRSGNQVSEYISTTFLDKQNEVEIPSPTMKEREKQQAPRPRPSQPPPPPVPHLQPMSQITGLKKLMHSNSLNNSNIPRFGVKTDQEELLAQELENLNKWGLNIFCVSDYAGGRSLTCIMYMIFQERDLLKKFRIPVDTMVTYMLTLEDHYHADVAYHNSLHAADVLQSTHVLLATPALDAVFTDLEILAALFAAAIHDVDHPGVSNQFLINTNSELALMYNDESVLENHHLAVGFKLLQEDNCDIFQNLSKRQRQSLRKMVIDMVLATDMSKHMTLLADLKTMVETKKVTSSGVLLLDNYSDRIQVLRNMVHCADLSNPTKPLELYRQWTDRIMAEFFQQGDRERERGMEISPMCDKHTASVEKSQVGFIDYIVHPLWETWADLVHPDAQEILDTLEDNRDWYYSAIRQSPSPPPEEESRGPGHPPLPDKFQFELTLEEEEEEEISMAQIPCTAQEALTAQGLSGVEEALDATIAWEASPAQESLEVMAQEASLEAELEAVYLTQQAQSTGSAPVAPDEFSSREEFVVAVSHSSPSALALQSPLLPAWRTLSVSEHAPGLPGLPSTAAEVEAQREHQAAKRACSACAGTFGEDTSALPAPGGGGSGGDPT
Human cells are incubated for 10 minutes at room temprature with [3H]cAMP + cAMP (0.5uM) as sunstrate and Nitrendipine as control inhibitor. Test Sample Requirements: Minimum for 1) Screen: 60 ul of 10 mM stock -OR- 1 mg (pre-weighed) for 10 uM final testing. 2) Dose Response: 90 ul of 10 mM stock -OR- 1 mg (pre-weighed) for a top concentration at 10 uM.
For `COc1cc(CCC(=O)CC(=O)CCc2ccc(O)c(OC)c2)ccc1O`, the AC50 (as a rule, the concentration giving half of the maximal activity seen) is 2660 nM (active).
